The entries come from a sample that favours the strongest signals as a whole.
How the values were obtained:
Test in all cases: glycan array binding signal (z-score within array); higher = stronger binding
Settings in all cases: glycan notation: IUPAC condensed, linker removed
[1] = target: Fuc(a1-2)[Gal(a1-3)]Gal(b1-4)Glc
Method in brief: (§1)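 Negative Z-scores can be read as non-binding. The Z-score is calculated within each array and then averaged across arrays of one protein sequence at different concentrations or buffers and across linkers. Arrays, 3228 in all, were curated from the Consortium for Functional Glycomics database and kept only where the protein sequence was available.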

[2] = target: Fuc(a1-2)[GalNAc(a1-3)]Gal(b1-4)[Fuc(a1-3)]GlcNAc
Method in brief: as §1

Fuc(a1-3)GlcNAc = target: Fuc(a1-3)GlcNAc
Method in brief: as §1

[3] = target: Gal(b1-3)GalNAc(b1-3)Gal(a1-4)Gal(b1-4)Glc
Method in brief: as §1

[4] = target: Gal(b1-3)[GlcNAc(b1-6)]GalNAc
Method in brief: as §1

[5] = target: Gal(b1-3)[Neu5Ac(a2-6)]GalNAc
Method in brief: as §1

[6] = target: Gal(b1-4)GalNAc(b1-3)[Fuc(a1-2)]Gal(b1-4)GlcNAc
Method in brief: as §1

[7] = target: GalNAc(b1-3)Gal(a1-4)Gal(b1-4)GlcNAc
Method in brief: as §1

[8] = target: GlcNAc(b1-6)Gal(b1-4)GlcNAc
Method in brief: as §1

[9] = target: Man(a1-2)Man(a1-2)Man(a1-3)Man
Method in brief: as §1

[10] = target: Neu5Ac(a2-3)Gal(b1-3)GalNAc(b1-3)Gal(a1-4)Gal(b1-4)Glc
Method in brief: as §1

[11] = target: Neu5Ac(a2-3)Gal(b1-3)[Fuc(a1-4)]GlcNAc
Method in brief: as §1

[12] = target: Neu5Ac(a2-3)Gal(b1-4)GlcNAc(b1-3)Gal(b1-4)GlcNAc(b1-3)Gal(b1-4)GlcNAc
Method in brief: as §1

[13] = target: Neu5Ac(a2-3)Gal(b1-4)GlcNAc(b1-3)Gal(b1-4)[Fuc(a1-3)]GlcNAc
Method in brief: as §1

[14] = target: Neu5Ac(a2-3)[Neu5Ac(a2-6)]GalNAc
Method in brief: as §1

[15] = target: Neu5Ac(a2-6)GalNAc(b1-4)GlcNAc
Method in brief: as §1

[16] = target: Neu5Gc(a2-3)Gal(b1-3)[Fuc(a1-4)]GlcNAc
Method in brief: as §1

[17] = target: Neu5Gc(a2-3)Gal(b1-4)GlcNAc
Method in brief: as §1

[18] = target: Fuc(a1-2)[Gal(a1-3)]Gal(b1-4)GlcNAc
Method in brief: as §1

Gal(a1-4)Gal(b1-4)GlcNAc = target: Gal(a1-4)Gal(b1-4)GlcNAc
Method in brief: as §1

[19] = target: Gal(b1-3)GalNAc(b1-4)Gal(b1-4)Glc
Method in brief: as §1

[20] = target: Gal(b1-4)GlcNAc(b1-3)Gal(b1-4)GlcNAc
Method in brief: as §1

Gal3S(b1-4)GlcNAc = target: Gal3S(b1-4)GlcNAc
Method in brief: as §1

GalNAc(a1-3)Gal = target: GalNAc(a1-3)Gal
Method in brief: as §1

GalNAc(b1-3)GalNAc = target: GalNAc(b1-3)GalNAc
Method in brief: as §1

GlcNAc(b1-3)Gal = target: GlcNAc(b1-3)Gal
Method in brief: as §1

Kdn(a2-3)Gal(b1-4)GlcNAc = target: Kdn(a2-3)Gal(b1-4)GlcNAc
Method in brief: as §1

[21] = target: Man(a1-2)Man(a1-3)[Man(a1-2)Man(a1-6)]Man(a1-6)[Man(a1-3)[Man(a1-6)]Man(a1-6)]Man(b1-4)GlcNAc(b1-4)GlcNAc
Method in brief: as §1

[22] = target: Man(a1-2)Man(a1-6)[Man(a1-3)]Man(a1-6)[Man(a1-2)Man(a1-2)Man(a1-3)]Man(b1-4)GlcNAc(b1-4)GlcNAc
Method in brief: as §1

Man(a1-3)[Man(a1-6)]Man = target: Man(a1-3)[Man(a1-6)]Man
Method in brief: as §1

[23] = target: Neu5Ac(a2-3)Gal(b1-3)[Neu5Ac(a2-3)Gal(b1-4)]GlcNAc
Method in brief: as §1

Neu5Ac(a2-8)Neu5Ac = target: Neu5Ac(a2-8)Neu5Ac
Method in brief: as §1

[24] = target: Neu5Ac(a2-8)Neu5Ac(a2-3)[GalNAc(b1-4)]Gal(b1-4)Glc
Method in brief: as §1

[25] = target: Neu5Gc(a2-3)Gal(b1-3)GlcNAc
Method in brief: as §1

B1: HMGB1 (Rattus norvegicus), P63159 (protein)
chain: MGKGDPKKPRGKMSSYAFFVQTCREEHKKKHPDASVNFSEFSKKCSERWKTMSAKEKGKFEDMAKADKARYEREMKTYIPPKGETKKKFKDPNAPKRPPSAFFLFCSEYRPKIKGEHPGLSIGDVAKKLGEMWNNTAADDKQPYEKKAAKLKEKYEKDIAAYRAKGKPDAAKKGVVKAEKSKKKKEEEDDEEDEEDEEEEEEEEDEDEEEDDDDE
For B1, the “glycan array binding signal (z-score)” value [1] was 0.151, the “glycan array binding signal (z-score)” value [2] was -0.019 and the “glycan array binding signal (z-score)” value (Fuc(a1-3)GlcNAc) was 9.99. For the same binder, the “glycan array binding signal (z-score)” value [3] was -0.447, the “glycan array binding signal (z-score)” value [4] was -0.335 and the “glycan array binding signal (z-score)” value [5] was -0.379. The “glycan array binding signal (z-score)” value [6] was -0.322, the “glycan array binding signal (z-score)” value [7] was 2.44 and the “glycan array binding signal (z-score)” value [8] was 2.57. For the same binder, the “glycan array binding signal (z-score)” value [9] was -0.58, the “glycan array binding signal (z-score)” value [10] was -0.21 and the “glycan array binding signal (z-score)” value [11] was -0.164. For the same binder, the “glycan array binding signal (z-score)” value [12] was -0.169, the “glycan array binding signal (z-score)” value [13] was 2.06 and the “glycan array binding signal (z-score)” value [14] was -0.263. The “glycan array binding signal (z-score)” value [15] was 2.1, the “glycan array binding signal (z-score)” value [16] was 2.69 and the “glycan array binding signal (z-score)” value [17] was 0.031.

B2: IRP60A (Homo sapiens), Q9UGN4 (protein)
chain: MWLPWALLLLWVPGCFALSKCRTVAGPVGGSLSVQCPYEKEHRTLNKYWCRPPQIFLCDKIVETKGSAGKRNGRVSIRDSPANLSFTVTLENLTEEDAGTYWCGVDTPWLRDFHDPVVEVEVSVFPASTSMTPASITAAKTSTITTAFPPVSSTTLFAVGATHSASIQEETEEVVNSQLPLLLSLLALLLLLLVGASLLAWRMFQKWIKAGDHSELSQNPKQAATQSELHYANLELLMWPLQEKPAPPREVEVEYSTVASPREELHYASVVFDSNTNRIAAQRPREEEPDSDYSVIRKT
For B2, the “glycan array binding signal (z-score)” value [18] was -0.266, the “glycan array binding signal (z-score)” value (Gal(a1-4)Gal(b1-4)GlcNAc) was -0.116 and the “glycan array binding signal (z-score)” value [19] was -0.487. For the same binder, the “glycan array binding signal (z-score)” value [5] was -0.296, the “glycan array binding signal (z-score)” value [20] was -0.308 and the “glycan array binding signal (z-score)” value (Gal3S(b1-4)GlcNAc) was 0.268. The “glycan array binding signal (z-score)” value (GalNAc(a1-3)Gal) was 6.44, the “glycan array binding signal (z-score)” value (GalNAc(b1-3)GalNAc) was 0.467 and the “glycan array binding signal (z-score)” value (GlcNAc(b1-3)Gal) was -0.069. The “glycan array binding signal (z-score)” value (Kdn(a2-3)Gal(b1-4)GlcNAc) was -0.156, the “glycan array binding signal (z-score)” value [21] was -0.396 and the “glycan array binding signal (z-score)” value [22] was -0.395. The “glycan array binding signal (z-score)” value (Man(a1-3)[Man(a1-6)]Man) was 8.07, the “glycan array binding signal (z-score)” value [23] was -0.378 and the “glycan array binding signal (z-score)” value (Neu5Ac(a2-8)Neu5Ac) was 5.86. The “glycan array binding signal (z-score)” value [24] was -0.404 and the “glycan array binding signal (z-score)” value [25] was -0.502.

From the supplement of paper PMC8728848
